Wnt bcat act: Wnt/beta-catenin pathway activators, primary screen, cell-based, plate reader, single point. Wnt/beta-catenin reporter cell assay, activator. activation, % at 9.35 µM. actives 1.2% (n = 300,000). AID 743398, 2014; in the data active = activation above about 30%, passing the limit was not always enough; inconclusive = no clear call, values can overlap the other calls;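 also: 0% = neutral control wells and 100% = positive control wells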
MITF TRPM1 HTS: activators of MITF-driven TRPM1 promoter reporter, primary screen, cell-based, SK-MEL-5, luciferase, single point | activation, % at 12.5 µM | actives 0.75% (n = 300,000) | AID 588334, 2011 | SK-MEL-5 TRPM1-promoter luciferase, 24 h; % of positive control, neutral wells = 0;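 active = mean activation of at least 80% with every replicate also reaching 80%; inconclusive = mean reaches 80% but some replicate falls short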;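 also: 0% = neutral control wells and 100% = parthenolide positive control wells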
esBAF inh: Bmi1 luciferase reporter increase in mESCs, primary screen, esBAF inhibitor project, mouse ES cells, Bmi1 luciferase knock-in, single point. 24 h; 100% = twice the neutral-well signal. reporter increase, % at 12.5 µM. actives 2% (n = 350,000); in the data active = activation above about 40%; inconclusive = no clear call, values can overlap the other calls;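 also: 0% = median of the plate's neutral control wells and 100% = double that signal; a rise in the Bmi1 reporter signal indicates esBAF inhibition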
SMARCA2 activ: SMARCA2 (BRM) function activators, primary screen, cell-based, luminescence, high throughput; actives 1% (n = 370,000); activation, % at 9.1 µM; MG213 cells, MMTV-luciferase reporter, dexamethasone, overnight; in the data active = activation above about 7.8%;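 also: 0% = vehicle wells and 100% = reference activator wells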
HSF1 inh: HSF1 inhibitors in luciferase reporter cells, primary screen, cell-based, NIH3T3, luminescence. NIH3T3-HGL HSE-luciferase, MG132-induced, luminescence 8 h; hits give low values. activity change, negative = inhibition, % at 7.5 µM (by protocol). actives 0.77% (n = 300,000). AID 2098, 2009;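 active = more than half of replicate wells show activity change below -50%, luminescence cut by over half; inconclusive = some wells, but at most half, below -50%; inactive = no replicate well below -50%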;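 also: luciferase reports HSF-1 transcriptional activity via heat shock element; 0% = median of DMSO wells and -100% = zero luminescence signal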
HSF1 activator: HSF-1 activators, primary screen, NIH3T3-HGL cells, MG132 stress, luminescence, single point. activation, % at 9 µM. NIH3T3-HGL HSF-1 luciferase reporter, 8 h; 100% = twice DMSO control signal. actives 1.7% (n = 300,000);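 active = mean replicate activation of at least 50% with a set share of replicates each reaching 50%; inconclusive = only one of those two conditions met; inactive = mean below 50% and too few replicates reaching it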;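 also: 0% = median of the neutral control wells and 100% = twice that signal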
SMARCA2 conf: SMARCA2 (BRM) function activators, confirmation, cell-based, luminescence, triplicate; AID 652260, 2013; activation, % at 9.1 µM; shares compounds with SMARCA2 activ; MG213 cells, MMTV-luciferase with dexamethasone, overnight; MG213 cells expressing E1A, Rb sequestered; DMSO wells 0%, reference activator 100%; actives 30% (n = 3,500);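 active = activation above its plate's cutoff, the mean activation of tested wells plus 3 SD, cut at about 7.9% in these data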
VP16 Luc act: GAL4-VP16 luciferase reporter activation, counter-screen for SMARCA2 (BRM) activator project, cell-based, pG5luc, luminescence, high throughput; shares compounds with SMARCA2 activ; HEK293 GAL4-VP16 pG5luc reporter; scaled: DMSO wells 0%, SAHA wells 100%; activation, % at 9.1 µM; actives 41% (n = 3,500); AID 686939, 2013;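 active = activation above the solvent-only control well mean plus 3 SD, averaged across control plates, cut at about 5.2% in these data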
* hit, by the source's call; ? = inconclusive; nt = no result shown. Compounds with a hit are over-represented: about 4.3% of the library has one in this group of screens.

SMILES	Wnt bcat act	MITF TRPM1 HTS	esBAF inh	SMARCA2 activ	HSF1 inh	HSF1 activator	SMARCA2 conf	VP16 Luc act
O=C(Nc1ccccc1)NC1CCCCCCC1	8	nt	nt	12*	7	49	5	4
CCNC(=O)C[C@H]1CC[C@H]2[C@@H](COC[C@@H](O)CN2C(=O)C2CC2)O1	nt	nt	-7	nt	nt	nt	nt	nt
COC(=O)c1nn(-c2ccc3c(c2)OCO3)cc1O	nt	44	nt	9.0*	15	26	13*	11*
CCCNC(=O)[C@H]1[C@H](CO)[C@H]2Cn3c(ccc(C4=CCCC4)c3=O)[C@@H]1N2C(=O)C1CC1	nt	nt	1	nt	nt	nt	nt	nt
NC(=O)C1CCCN(C(=O)CCc2nnc(C3(c4ccc(Cl)cc4)CCC3)o2)C1 (stereo unspecified)	-2	17	nt	2	-3	-2	nt	nt
Cc1ccc(S(=O)(=O)N[C@@H]2C=C[C@@H](CC(=O)N3CCN(c4ccccc4)CC3)O[C@H]2CO)cc1	nt	nt	4	nt	nt	nt	nt	nt
Cc1nc2c(OCc3ccc(Cl)cc3)cccn2c1N(C)C(=O)CCC1CCCC1	2	nt	10	8.3*	nt	nt	-4	-1
CCC(=O)Nc1ccc2c(c1)C(=O)N(C)C[C@@H](OC)[C@@H](C)CN(CCc1ccccc1)[C@@H](C)CO2	nt	nt	-4	nt	nt	nt	nt	nt
c1ccc(Nc2nc3ccccc3o2)cc1	nt	34	17	13*	24	43	6	8.4*
C=CCN1C(=O)/C(=C/c2ccc(OCC(=O)O)cc2)S/C1=N/c1nccs1	-1	-2	nt	2	-9	-4	nt	nt
C=CCSc1nnc(NC(=O)C2=COCCO2)s1	nt	44	29	8.0*	9	12	8.2*	11*
Cc1ccnc(N2C(=O)c3cccc4c([N+](=O)[O-])ccc(c34)C2=O)c1	27	-11	-1	9.9*	-9	-22	-14	4
CCN(CC)c1ccc(/C=N/Nc2nc(C)cc(C)n2)cc1	10	nt	nt	8.1*	-5	-8	-4	1
O=C(Cn1cc(/C=C\[N+](=O)[O-])c2ccccc21)Nc1ccccc1	1	-90	-1	17*	19	-8	10.0*	1
CCN1CCN(c2ccc(NC(=O)c3ccco3)cc2)CC1	16	86*	nt	8.3*	-6	-5	5	5
Cn1cccc1/C=C(\C#N)C(N)=S	-3	-16	8	-3	0	-9	nt	nt
Cc1ccc(C(=O)Nc2cccc(C(=O)N3CCOCC3)c2)cc1	41*	9	21	16*	-9	-16	8.3*	3
C[C@H]1CN([C@@H](C)CO)C(=O)Cc2cc(NC(=O)C3CC3)ccc2O[C@@H]1CN(C)CC1CC1	nt	nt	5	nt	nt	nt	nt	nt
CCCOc1ccc(C(=O)NNC(=S)NC(=O)c2ccccc2)cc1	-3	-11	0	-1	1	5	nt	nt
COc1ccc2nc(C)cc(Nc3ccc(N4CCOCC4)cc3)c2c1	nt	5	1	0	1	-2	nt	nt
C=C(C)C(=O)OC1(C(F)(F)F)Oc2cc(C)ccc2NC1=O (stereo unspecified)	-23	nt	-2	21*	14	29	-5	5
CC1(C)CC(=O)CC2(C1)NCC(c1ccccc1)c1c2[nH]c2ccccc12 (stereo unspecified)	-1	-10	-1	8.7*	-5	18	-2	1
COC(=O)c1cc2ccsc2n1Cc1nc(-c2cccc(Cl)c2)oc1C	-7	-2	-8	12*	0	9	-6	0
O=C(CSc1ccsc1[N+](=O)[O-])NCc1ccccc1	11	31	30	11*	4	18	7	3
O=C(NCC1CC1)[C@H]1[C@H](CO)[C@H]2Cn3c(ccc(-c4ccccc4F)c3=O)[C@@H]1N2Cc1ccccc1	nt	nt	0	nt	nt	nt	nt	nt
SMILES	Wnt bcat act	MITF TRPM1 HTS	esBAF inh	SMARCA2 activ	HSF1 inh	HSF1 activator	SMARCA2 conf	VP16 Luc act
CC(C)c1ccc(/C=C2\SC(N3CCCC3)=NC2=O)cc1	41*	26	nt	8.3*	2	-17	1	-1
c1ccc(-c2nnnn2-c2ccccc2)cc1	0	-4	-7	-2	0	16	nt	nt
C[C@H](CO)N1C[C@H](C)[C@@H](CN(C)C(=O)Nc2ccc3c(c2)OCO3)OCCCC[C@H](C)Oc2ccc(NC(=O)CCC(F)(F)F)cc2C1=O	nt	nt	11	nt	nt	nt	nt	nt
O=C(NCC1CCCN1S(=O)(=O)c1cccs1)c1ccccc1F (stereo unspecified)	-2	5	2	8.4*	0	-3	-5	2
CO[C@@H]1CN(C)C(=O)c2ccc(NC(=O)C3CCCC3)cc2OC[C@H](C)N(C(C)=O)C[C@@H]1C	nt	nt	3	nt	nt	nt	nt	nt
CC1(C)Cc2c(c(-c3ccco3)nc3sc4c(NCCN5CCOCC5)ncnc4c23)CO1	0	-18	nt	3	5	19	nt	nt
C=CCN1C(=O)/C(=C/c2ccc(O)c(OC)c2)S/C1=N/c1nccs1	nt	3	nt	11*	3	27	2	1
CCN1CCC(=NNC(=O)c2ccco2)CC1	0	7	6	14*	27	39	-1	-1
Cc1cc(C)nc(Nc2nc3ccccc3o2)n1	-4	20	-7	5	21	28	nt	nt
CN=C1S/C(=C\c2ccc(O)c(Br)c2)C(=O)N1C	9	-5	23	1	-3	6	nt	nt
COc1ccc(N=C(C)C2=C(O)CSC2=O)cc1	16	-6	31	6	1	-13	nt	nt
COC(=O)c1cc2sccc2n1Cc1nc(-c2cccc(Cl)c2)oc1C	-5	3	-3	-1	3	21	nt	nt
ClC(Cl)(c1nnnn1-c1ccccc1)c1nnnn1-c1ccccc1	-24	-33	-13	24*	nt	nt	-4	-1
CC1(C)Cc2c(sc(NC(=O)c3ccc4ncsc4c3)c2C(N)=O)C(C)(C)N1	-2	-77	nt	8.5*	-53*	-54	13*	8.0*
CC1CSc2nc3sc4c(c3c(=O)n21)CCCC4 (stereo unspecified)	nt	29	?	3	12	21	nt	nt
O=C1Nc2ccccc2/C1=N\N=C\c1ccc(O)c(O)c1	5	2	nt	9.5*	-1	-10	2	6.4*
COc1ccc(C(=O)Nc2cccc(-c3cnc4ccccc4n3)c2)cc1	nt	7	37	8.4*	-5	-3	-3	3

Assay outcomes (PubChem)
